Rows were chosen to be rich in hits. Some 7.9% of all compounds tested hit in one or more screens of this group.
MARV entry inh = inhibitors of Marburg virus binding or cell entry | Marburg virus pseudotyped entry inhibition, cell reporter | Potency, µM (highest dose often 37.8 µM), most hits filed as inhibitors | 1.8% of 300,000 active; calls by dose curve; tested in HEK293 cells
HCV inh = blocks hepatitis C virus. Potency, µM (series often up to 41.8 µM), most hits filed as inhibitors. 3.4% of 340,000 active. Huh7.5.1 HCVcc-Cre infection, luciferase reporter, 44 h. AID 651820; active = well fitted inhibition curve with a large enough effect; inconclusive = small, poorly fitted or top-dose-only effect, or another doubt; inactive = no such curve, though single readings can be large or run the other way
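Cells seeded at 1,000/well and cultured 4 h, then compounds added followed by HCVcc-Cre virus (~0.5 moi). After 44 h further culture, luciferase substrate was added, plates held 15 min at room temperature, and luminescence read for 15 sec.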
FMDV inh = blocks foot and mouth disease virus | Potency, µM (top dose mostly 57.9 µM), actives largely listed as inhibitors | AID 1159524 | FMDV antiviral cell-based qHTS | 1.2% of 410,000 active; calls by dose curve; tested in HEK293T cells; note: read-out not given here; nearly all actives have a fitted effect of over 45% in size
Lassa entry inh = blocks Lassa virus binding to or entry into cells; Lassa virus pseudotype entry inhibition, cell reporter; Potency, µM (highest dose often 37.9 µM), usual class: inhibitors; 1.2% of 300,000 active; AID 540256; calls by dose curve; tested in HEK293 cells; note: nearly all actives have a fitted effect of over 50% in size
HCMV antiviral = blocks human cytomegalovirus replication; AID 1259415; activity change, negative = inhibition, % at 57.5 µM; 4.5% of 410,000 active; HFF cells, HCMV-luciferase reporter, 72 h; hits give low values; in the data active = activity change below about -60%; inconclusive = no clear call, values can overlap the other calls; inactive = above about -39%
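Compounds were evaluated in HFFs infected with an HCMV luciferase reporter virus (MOI 1 PFU/cell). Luciferase in lysates collected 72 h post infection served as the replication measure.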
Hits are given with their value; - = inactive; ? = inconclusive; . = no result given; ! = not active in a repeat.

SMILES	MARV entry inh	HCV inh	FMDV inh	Lassa entry inh	HCMV antiviral
CCC1CN(CCNC(=O)c2scc3c2OCCO3)Cc2cc(OC)ccc2O1 (stereo unspecified)	.	.	-	.	.
C#CCOCCOCCOCCNc1nc(N2CCN(C(=O)CCCCCCCCCCNC(=O)[C@H](CCCCN)n3cc(C)nn3)CC2)nc(N2CCN(C(=O)CCCCCCCCCCNC(=O)[C@@H]([C@H](C)O)n3cc(C)nn3)CC2)n1	.	2.8µM	-	.	.
CC(=O)c1cn(CC(=O)Nc2ccccc2C)c2ccccc12	?	?	?	-	-68
CCOC(=O)CS(=O)(=O)c1ccccc1	-	-	-	-	-
c1ccc(COc2ccc(OCCCN3CCCC3)cc2)cc1	13µM	10µM	-	?	-
N#Cc1ccsc1NC(=O)CCN1CCN(C(c2ccccc2)c2ccccc2)CC1	10µM	?	-	?	-
CC1(C(=O)Nc2cnc3ccccc3c2)CCN1Cc1ccccc1Cl (stereo unspecified)	.	.	-	.	-76
COc1c(C(=O)Nc2nnc(C3CC3)s2)csc1Cl	.	-	-	.	-
c1ccc(-c2cc(-c3ccncc3)nc3ccc4ccccc4c23)cc1	?	10µM	?	-	-
CN1CCc2c(OCC(=O)N3N=C(c4cccs4)CC3c3ccc(F)cc3)cccc2C1=O (stereo unspecified)	?	-	?	-	-88.6
Oc1ccc(Br)cc1-c1nc2cnccn2c1NC1CCCC1	?	11µM	?	-	?
COc1ccc(OC(=O)C(C)N2C(=O)c3ccccc3C2=O)cc1 (stereo unspecified)	-	-	-	?	-
CC(C)(C)c1ccc(NC(=S)NCc2cccnc2)cc1	.	31.6µM	-	.	-
COc1ccc2sc(C)nc2c1NC(C)=O	-	-	-	-	-
C[C@H](NC(=O)c1ccccn1)C(O)c1nc2ccccc2[nH]1 (stereo partly specified)	.	.	.	.	-
O=C(/C=C/c1ccccc1Cl)Nc1nc(-c2cccs2)ns1	-	.	-	?	-
O=c1c2ccccc2oc2ccc(-c3ccc4cc[nH]c4c3)cc12	.	16µM	-	.	.
COc1ccc(N2CC(C(=O)N[C@@H](C)C(=O)NCCc3ccccc3)CC2=O)cc1 (stereo partly specified)	.	-	-	.	-
CC1CCN(C(=O)c2ccc(NS(=O)(=O)c3ccc4[nH]c(=O)[nH]c4c3)cc2)CC1	-	?	-	-	-97.9
Cc1ccc(C)c2[nH]c(=O)c(CCNC(=O)CCc3ccccc3)cc12	.	-	-	.	-75.7
CCC(=O)NC(c1ccco1)c1cc(Br)c2cccnc2c1O (stereo unspecified)	.	.	-	.	?
CCN1C(C(=O)c2ccccc2)=C(OC(=O)COc2ccccc2)c2ccccc2S1(=O)=O	-	.	-	-	-60
Cc1nc(CC(=O)Nc2nc(C(C)(C)C)cs2)cs1	?	-	-	?	-
CCN(CC)C(=O)CSc1nc2c(sc(=S)n2CC)c(=O)n1-c1ccccc1	-	-	?	-	-71.6
O=C1CCc2cc(S(=O)(=O)Nc3ccccc3)ccc2N1	.	-	-	.	-
SMILES	MARV entry inh	HCV inh	FMDV inh	Lassa entry inh	HCMV antiviral
O=C1CN=C(c2ccc[nH]2)c2cc(Cl)ccc2N1	.	-	-	.	-94.3
COC(=O)c1[nH]c2ccc(F)cc2c1NC(=O)CCN1CCN(Cc2ccc3c(c2)OCO3)CC1	-	?	?	-	-
NC(=S)NN=Cc1nccc2c(C(F)(F)C(F)(F)C(F)(F)F)cccc12	.	.	-	.	-99
COc1ccc(NC(=O)COC(=O)CCCC2=NS(=O)(=O)c3ccccc3N2)cc1	.	-	-	.	-
COCCNC(=O)C1(C)CCN(C(=O)c2nc(C)oc2C)C1 (stereo unspecified)	.	.	-	.	-
COc1ccc(/C=C/c2c([N+](=O)[O-])c(=O)n(C)c(=O)n2C)c(OC)c1	-	11.2µM	?	.	-
COc1ccc(NS(=O)(=O)c2ccc(OC)c(N(C)S(=O)(=O)c3ccc(Cl)cc3)c2)cc1	?	?	.	?	-90
Cc1nn(CC(=O)N2CCN(c3cccc(C(F)(F)F)c3)CC2)c(=O)c2cccn12	?	-	-	-	-67!
Cc1ccc(C(=O)Nc2nnc(-c3ccco3)o2)cc1	?	-	-	?	-
CCCS(=O)(=O)c1nc(S(=O)(=O)c2ccc(Cl)cc2)c(N2CCC(O)CC2)s1	-	-	-	-	?
CC(C)CNc1cccc2c1S(=O)(=O)N[C@@H](CC(C)C)CO2	.	.	.	.	-
CC(C)CC(=NNC(=O)c1ccncc1)c1cc(Cl)ccc1O	?	2.5µM	?	3.2µM	-97
COC1C(=O)CCC2(CO2)C1(O)C1(C)OC1CC=C(C)C (stereo unspecified)	.	.	.	.	-76.5
CC(=O)Nc1cccc(NC(=O)COc2ccc3c(c2)OCO3)c1	?	-	-	-	-
Cc1ccccc1-c1nc(CS(=O)(=O)CC(=O)NCCCN2CC(C)CC(C)C2)c(C)o1 (stereo unspecified)	.	?	-	.	-
CC(=O)c1ccc(OC(=O)C2c3ccccc3Oc3ccccc32)cc1	?	-	-	-	-
COc1ccc(C(=O)Nc2nc(OCC(F)(F)F)cnc2/C=C\c2ccccc2)c(OC)c1	.	.	-	.	-
CCOC(=O)COc1ccc(/C=C(\C#N)c2nc3ccc(C)cc3[nH]2)cc1OC	-	.	-	-	-104.7
N#CCCN(C(=O)COC(=O)c1cccc(S(=O)(=O)N2CCCCCC2)c1)c1ccc(F)cc1	-	-	-	?	-
COc1ccc2c(c1)O[C@@H](c1ccc3c(c1)OCO3)[C@H](OC(=O)Nc1ccc(C)c(Br)c1)C2=O	-	.	.	-	.
CCOCc1c(C(=O)Nc2ccccc2N2CCN(C)CC2)oc2ccccc12	?	11µM	-	-	-
COc1ccccc1N(Cc1ccccc1)S(=O)(=O)c1cccc(C(=O)Nc2cc(C)ccn2)c1	?	?	?	?	-89.9
Cc1ccc(C(C(=O)NC2CCCC2)N(C(=O)CNC(=O)c2ccco2)c2ccccc2)o1 (stereo unspecified)	-	-	-	.	-
CCOC(=O)c1ccc(NC(=O)C2CCCN(S(=O)(=O)c3ccc(F)cc3)C2)cc1 (stereo unspecified)	?	?	22µM	?	-
Cc1ccc2[nH]c3c(c2c1)CCCC3=O	-	10µM	-	-	-
O=C(Nc1ccc(Cl)cn1)c1cccc(F)c1	?	?	-	-	-
COCCNC(=O)C1(C)CCN(C(=O)/C=C/c2ccccc2)C1 (stereo unspecified)	.	.	-	.	-
Oc1c(C(c2ccccn2)N2CCCCC2)cc(Cl)c2cccnc12 (stereo unspecified)	.	10µM	-	.	-
COc1ccc2nc(NC(=O)c3ccc(F)cc3)sc2c1	?	-	-	-	-
CC(NCc1ccc(OCc2ccc(Cl)cc2)cc1)C(O)c1ccccc1 (stereo unspecified)	12.6µM	10µM	-	?	-
